According to the supplement of paper PMC6555819:

Columns and labels:
Assay in all cases: PBM binding z-score (relative to random genomic background probes); higher = stronger binding; sequences stand for … in GC…GCGATTGACAGCGTAGAATGAAGG
[1] = tested on: RARb homodimer (NR concentration 270 nM)
Outline: (§1)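 Scanned fluorescence from custom Agilent 4×180K protein-binding microarrays was regression-normalized. Binding z-scores use random background probes as reference. Ligand-free nuclear receptor dimers were incubated on the arrays for 1 h and detected with antibodies against each partner (one per run).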

[2] = tested on: RARg:RXRa (NR concentration 270 nM, RXRa partner concentration 90 nM)
Outline: as §1

[3] = tested on: RARg homodimer (NR concentration 270 nM)
Outline: as §1

[4] = tested on: RXRa DBDmut IVT, anti-RXR (DBD mutation: RXRa K156A/R161A, NR concentration 90 nM)
Outline: as §1

[5] = tested on: RXRa homodimer (NR concentration 180 nM)
Outline: as §1

[6] = tested on: THRa:RXRa (NR concentration 90 nM, RXRa partner concentration 90 nM)
Outline: as §1

[7] = tested on: THRa homodimer (NR concentration 90 nM)
Outline: as §1

[8] = tested on: VDR homodimer (NR concentration 270 nM)
Outline: as §1

Row | Sequence | PBM binding z-score [1] | PBM binding z-score [2] | PBM binding z-score [3] | PBM binding z-score [4] | PBM binding z-score [5] | PBM binding z-score [6] | PBM binding z-score [7] | PBM binding z-score [8]
1 | TCTATCAGTTGAAGGGCAACCGACGAGTCCGTTT | 1.44 | 0.695 | 0.748 | 1.11 | 0.849 | 0.16 | 0.0373 | 1.44
2 | AGAACGAGGGCACGCTGAGTTGATAGCTGAGTAG | 1.13 | 2.07 | 2.06 | 2.15 | 1.37 | 1.92 | -0.0647 | 1.7
3 | CGTCCAAGGTCATCGGAGGTCAGTGAAGACAGAT | 5.43 | 7.31 | 7.72 | 4.24 | 6.83 | 5.45 | 3.48 | 5.07
4 | CCGACTGGGGCAGAAAGGTTACCAGACCATCCGG | 2.18 | 1.75 | 1.28 | -0.651 | 1.71 | 0.99 | -0.742 | -0.568
5 | CGAACTAGGTCGTTGACAGGACAGTGAATAGTAA | 0.711 | 1.6 | 1.2 | 1.18 | 0.488 | 1.33 | 0.0428 | 0.716
6 | CTCGAACGGTCGGTTGAGGTGAGTATACGGATAA | 0.411 | 0.215 | 0.464 | -0.356 | -0.11 | 3.27 | 0.822 | -0.341
7 | CCTTACGGGTCACTCCAGGTTATAGGATCGGAGT | 3.21 | 4.55 | 4.56 | 1.45 | 4.79 | 4.95 | 0.641 | 1.51
8 | GCTGCTAGGTCAACTGATGGTCAGCCAAAGCTCG | 3.68 | 5.01 | 5.1 | 1.7 | 2.89 | 2.86 | 0.852 | -0.263
9 | CTTAGCAGGCCAATCTGGGTCACTCAAGGCTTGA | 2.2 | 0.952 | 1.3 | 0.294 | 0.782 | 3.77 | 0.497 | -0.119
10 | GCGAATGGGGCATCAGCAGGTTACCATAACTTAA | 0.462 | 0.664 | 0.351 | 0.119 | 0.257 | 0.795 | 0.03 | -0.224
11 | CCTAGCAGGCGAATCTGGGTCACTCAAGGCTTGA | 1.53 | 0.494 | 0.428 | 0.0113 | 0.669 | 2.71 | 0.222 | -0.316
12 | ACTTTCGGGTCAACGAGGTTATAGCACGCGTATA | 3.85 | 5.69 | 5.44 | 3.12 | 6.2 | 4.62 | 3.51 | 4.05
13 | CAAACTAGGTCAACGGAAGGTCAAAGTCCGCATG | 5.37 | 8.1 | 6.98 | 2.17 | 5.99 | 4.24 | 2.34 | 3.65
14 | CGTCAAAGTTCAAGTAAGGTAACGTAAAGCACGC | 4.18 | 5.63 | 6.15 | 4.54 | 4.68 | 5.33 | 1.95 | 3.69
15 | ATCTCTAAGTAAGACTCAGTTCAGTGAAGAACGC | 0.513 | 0.345 | 0.42 | 0.804 | -0.0426 | 0.401 | 0.351 | 1.57
16 | GCTTGTGGATCAAGGTTAAGAAAGACTAAGCTAA | 0.362 | 0.34 | 0.12 | 0.0412 | 0.848 | 1.27 | -0.23 | 0.00536
17 | GCGACTGGGGCAAAGCAGGTTACTATAAGGTTGG | 0.948 | 0.427 | 0.689 | 0.143 | 0.276 | 2.81 | 0.101 | -0.0549
18 | CGTCAAAGTTCAACTAAAGTAACGTAAAGCACGC | 4.13 | 5.9 | 6.97 | 4.67 | 5.02 | 2.61 | 0.0523 | 3.56
19 | CGAAGTAGGTCAGAACAGGACAGTGAAGGATGAT | 2.04 | 2.23 | 3.23 | 0.286 | 1.37 | 3.52 | 0.146 | 0.1
20 | ATATGTAGGTTAAGGGTCATTAAGGTTGGTTCGC | 4.07 | 4.66 | 3.54 | 1.78 | 5.92 | 3.48 | 1.58 | 3.96
21 | GGAACGAGGGCATGCGAGTTGATAGCATGGCGAT | 0.608 | 1.21 | 1.6 | 2.03 | 0.847 | 2.7 | -0.777 | 1.97
22 | ATACAAAGGTGATCGTGAGGTCGTTGATACTAAC | 2.28 | 3.87 | 1.85 | 0.883 | 2.73 | 3.66 | 2.12 | 2.97
23 | TCTTGTCGATCAACAGGAGGTTAAGAAAGATCGA | 0.439 | 0.322 | 0.198 | 0.168 | 0.805 | 0.59 | -0.736 | -0.499
24 | CAAACTAGGTCACGAAAGGACAAAGTCGAATGAC | 4.13 | 5.37 | 6.43 | 1.59 | 4.1 | 4.56 | 1.59 | 1.06
25 | TAGCCTAGGTCATATCGGGCCAGTATACGCTATA | 2.44 | 3.33 | 3.95 | 1.17 | 2.49 | 4.54 | 0.783 | 0.939
26 | TAGCCGAGGTCATGGGCCAGTATACCACGCGAAC | 4.19 | 6.64 | 6.26 | 3.46 | 7.64 | 4.25 | 2.71 | 3.91
